± gives the standard deviation.
tested on: RAW-Dual (murine macrophage reporter line); assay: NF-kB reporter (SEAP) activity fold change vs agonist alone; higher = enhanced NF-kB activity; conditions: modulator concentration 10 µM; agonist: MPLA […]
How it was run: (§1)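 Compound reached 10 μM final in each well by pin transfer, onto RAW-Dual murine macrophage reporter cells seeded at 50 000 per well in 384-well plates. After 1 hour at 37 °C, the cells were stimulated overnight with a PRR agonist. SEAP in the supernatant was read with QUANTI-Blue at 620 nm absorbance for NF-κB, and Lucia luciferase was read with QUANTI-Luc luminescence for IRF. Each signal was turned into fold change against the mean agonist-only control on the same plate, and two replicate plates were averaged with propagated errors.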

Row | SMILES | NF-kB reporter
1 | CC(C)COc1ccc(CNC(=O)N(Cc2ccc(F)cc2)C2CCN(C)CC2)cc1.CC(C)COc1ccc(CNC(=O)N(Cc2ccc(F)cc2)C2CCN(C)CC2)cc1.O=C(O)[C@H](O)[C@@H](O)C(=O)O | 0.129 ± 0.012
2 | O=C1c2cccc3c2[C@H](CCC3)CN1[C@@H]1CN2CCC1CC2 [Prestw-1783] | 0.788 ± 0.031
3 | COc1cc2nc(N3CCN(C(=O)c4ccco4)CC3)nc(N)c2cc1OC.Cl | 0.953 ± 0.079
4 | Cc1cc(C(=O)Nc2ccc(-n3nnn(C)c3=O)cc2)c(C)o1 | 0.809 ± 0.041
5 | Cc1ccc(-c2cc(C(F)(F)F)n3nc(C(=O)NCCCN4CCOCC4)cc3n2)cc1 | 0.983 ± 0.082
6 | Cc1cccc(NC(=O)Cc2c(C)nc(SCc3ccccc3F)[nH]c2=O)c1C | 1.03 ± 0.081
7 | Cc1ccc2sc(NC(=O)c3cccc(N4C(=O)CCC4=O)c3)nc2c1C | 1.11 ± 0.12
8 | Cc1cc(C)n(CCNc2nc3ccccc3s2)n1 | 1 ± 0.1
9 | Cc1ccc(C(=O)N(CCCN)[C@@H](c2nc3cc(Cl)ccc3c(=O)n2Cc2ccccc2)C(C)C)cc1 | 0.59 ± 0.089
10 | CC1=C(C(=O)OC(C)C)C(c2cccc([N+](=O)[O-])c2)C(C(=O)OC2CN(C(c3ccccc3)c3ccccc3)C2)=C(N)N1 (configuration not stated) | 2.56 ± 0.17
11 | COC(=O)C1=C(C)NC2=C(C(=O)CC(C)(C)C2)C1c1ccc(OC)c(O)c1 (configuration not stated) | 1.01 ± 0.069
12 | O=C(Nc1cc(C(F)(F)F)cc(C(F)(F)F)c1)c1ccco1 | 1.02 ± 0.072
13 | O=C(CSc1ccc2ccccc2n1)NC1=NCCS1 | 0.972 ± 0.06
14 | CC(C)n1cnc(S(=O)(=O)N2CCC(S(=O)(=O)Cc3ccccc3)CC2)c1 | 1.02 ± 0.055
15 | CCNc1cc(C)nc(Nc2ccc(NC(=O)c3ccc(OC)c(OC)c3)cc2)n1 | 1.74 ± 0.17
16 | O=C(C=Cc1ccc(Cl)c(Cl)c1)c1ccc2ccccc2c1O | 0.935 ± 0.085
17 | CC(C)Cn1cc(Cl)c(=O)n(CC(C)C)c1=O | 1.01 ± 0.056
18 | Cc1ccc(C=C2Oc3c(ccc(O)c3CN3CCN(CCO)CC3)C2=O)cc1 | 1.19 ± 0.11
19 | CN1CCN2c3ccccc3Cc3ccccc3C2C1.Cl (configuration not stated) | 0.835 ± 0.058
20 | COC(=O)C1=C(C)NC(=O)CC1c1ccc(Cl)c(Cl)c1 (configuration not stated) | 0.957 ± 0.094
21 | CC(Oc1cccc(Cl)c1)C(=O)NCc1ccncc1 (configuration not stated) | 1.07 ± 0.091
22 | COc1cc(C(C)=O)ccc1OCCCN1CCC(c2noc3cc(F)ccc23)CC1 | 0.924 ± 0.056

tested on: RAW-Dual (murine macrophage reporter line); assay: IRF reporter (Lucia luciferase) activity fold change vs agonist alone; higher = enhanced IRF activity; conditions: modulator concentration 10 µM; agonist: 3'3'-cGAMP 10 ug/mL
How it was run: as §1

Row | SMILES | IRF reporter
23 | CN(C(=O)c1cncc(F)c1)C1CN(c2ccc3nnc(C4CC4)n3n2)C1 | 0.956 ± 0.087
24 | Cc1ncc(CC(=O)N2CCC(c3ccccc3Cl)S(=O)(=O)CC2)s1 (configuration not stated) | 1.11 ± 0.092
25 | O=C(C=Cc1ccc(O)cc1)c1ccc(O)cc1O | 0.305 ± 0.012
26 | Cc1cccc(C(=O)ON=C(c2ccncc2)c2ccc([N+](=O)[O-])cc2)c1 | 1.03 ± 0.068
27 | CCOC(=O)C1=C(C)NC(=S)NC1c1ccccc1OCc1ccccc1 (configuration not stated) | 0.679 ± 0.09
28 | O=C(C1COCC(=O)N1Cc1ccccc1)N1CCN(c2cccc(Cl)c2)CC1 (configuration not stated) | 1.01 ± 0.051
29 | COC(=O)C1=CN(CC2CCCO2)C=C(C(=O)OC)C1c1cccc(F)c1 (configuration not stated) | 0.868 ± 0.026
30 | CCOC(=O)[C@H](CCc1ccccc1)N[C@H]1CCc2ccccc2N(CC(=O)O)C1=O [Prestw-1129] | 1.02 ± 0.045
31 | NC(CO)(CO)CO.O=C(c1ccccc1)c1ccc2n1CCC2C(=O)O (configuration not stated) | 0.933 ± 0.032
32 | COc1ccc(C2C3=C(CC(c4ccccc4)CC3=O)Nc3ccccc3N2C(=O)C(C)C)cc1OC (configuration not stated) | 1.02 ± 0.025
33 | Cl.N=C(N)NC(=O)c1nc(Cl)c(N)nc1N | 0.984 ± 0.03
34 | O=Cc1cn(CCOc2ccc(Br)cc2)c2ccccc12 | 0.684 ± 0.033
35 | N#Cc1c(N=Cc2ccc(Br)cc2)sc2c1CCCC2 | 0.896 ± 0.14
36 | COc1c2c(nc3ccccc13)OC(C(C)(O)COC(C)=O)C2 (configuration not stated) | 1.04 ± 0.045
37 | Cc1ccc(OCCCOc2cccc3cccnc23)c(C)c1 | 0.932 ± 0.07
38 | O=S(=O)(c1ccc(F)cc1)n1cccc1 | 1.02 ± 0.05
39 | C[C@@H]1COC(Nc2ccc3ncnc(Nc4ccc(OCc5nccs5)c(Cl)c4)c3c2)=N1 | 0.186 ± 0.023
40 | NCCCC[C@H](N[C@@H](CCc1ccccc1)C(=O)O)C(=O)N1CCC[C@H]1C(=O)O | 1.26 ± 0.25
41 | CC(C)COc1ccc(CNC(=O)N(Cc2ccc(F)cc2)C2CCN(C)CC2)cc1.CC(C)COc1ccc(CNC(=O)N(Cc2ccc(F)cc2)C2CCN(C)CC2)cc1.O=C(O)[C@H](O)[C@@H](O)C(=O)O | 0.0542 ± 0.025
42 | O=C1c2cccc3c2[C@H](CCC3)CN1[C@@H]1CN2CCC1CC2 [Prestw-1783] | 0.63 ± 0.024

Row | SMILES | IRF reporter
43 | COc1cc2nc(N3CCN(C(=O)c4ccco4)CC3)nc(N)c2cc1OC.Cl | 0.9 ± 0.032
44 | Cc1cc(C(=O)Nc2ccc(-n3nnn(C)c3=O)cc2)c(C)o1 | 0.985 ± 0.064
45 | Cc1ccc(-c2cc(C(F)(F)F)n3nc(C(=O)NCCCN4CCOCC4)cc3n2)cc1 | 0.968 ± 0.024
46 | Cc1cccc(NC(=O)Cc2c(C)nc(SCc3ccccc3F)[nH]c2=O)c1C | 0.938 ± 0.043
47 | Cc1ccc2sc(NC(=O)c3cccc(N4C(=O)CCC4=O)c3)nc2c1C | 0.939 ± 0.03
48 | Cc1cc(C)n(CCNc2nc3ccccc3s2)n1 | 1.08 ± 0.055
49 | Cc1ccc(C(=O)N(CCCN)[C@@H](c2nc3cc(Cl)ccc3c(=O)n2Cc2ccccc2)C(C)C)cc1 | 0.209 ± 0.057
50 | CC1=C(C(=O)OC(C)C)C(c2cccc([N+](=O)[O-])c2)C(C(=O)OC2CN(C(c3ccccc3)c3ccccc3)C2)=C(N)N1 (configuration not stated) | 0.36 ± 0.021
51 | COC(=O)C1=C(C)NC2=C(C(=O)CC(C)(C)C2)C1c1ccc(OC)c(O)c1 (configuration not stated) | 1.01 ± 0.077
52 | O=C(Nc1cc(C(F)(F)F)cc(C(F)(F)F)c1)c1ccco1 | 0.715 ± 0.019
53 | O=C(CSc1ccc2ccccc2n1)NC1=NCCS1 | 0.968 ± 0.033
54 | CC(C)n1cnc(S(=O)(=O)N2CCC(S(=O)(=O)Cc3ccccc3)CC2)c1 | 1.06 ± 0.062
55 | CCNc1cc(C)nc(Nc2ccc(NC(=O)c3ccc(OC)c(OC)c3)cc2)n1 | 0.72 ± 0.023
56 | O=C(C=Cc1ccc(Cl)c(Cl)c1)c1ccc2ccccc2c1O | 0.96 ± 0.041
57 | CC(C)Cn1cc(Cl)c(=O)n(CC(C)C)c1=O | 1.03 ± 0.037
58 | Cc1ccc(C=C2Oc3c(ccc(O)c3CN3CCN(CCO)CC3)C2=O)cc1 | 1.02 ± 0.038
59 | CN1CCN2c3ccccc3Cc3ccccc3C2C1.Cl (configuration not stated) | 0.68 ± 0.032
60 | COC(=O)C1=C(C)NC(=O)CC1c1ccc(Cl)c(Cl)c1 (configuration not stated) | 1.06 ± 0.036
61 | CC(Oc1cccc(Cl)c1)C(=O)NCc1ccncc1 (configuration not stated) | 0.985 ± 0.057
62 | COc1cc(C(C)=O)ccc1OCCCN1CCC(c2noc3cc(F)ccc23)CC1 | 0.834 ± 0.027
